Assay results published in PubChem BioAssay (NCI).
Compounds without any hit were thinned out: in the full panel of roughly 83,000, 20% have a hit.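 A percent growth of 40 corresponds to 60% growth inhibition; 0 means no net growth; -100 means all cells died. Active threshold: below 10.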 A number with no mark means an inactive call. Calls of active or inactive are those of the source.

Tested on: MDA-MB-468 breast
Test: NCI-60 one-dose screen, 48 h (100 = growth as untreated, 0 = no growth, -100 = all killed)
Conditions: 10 µM unless noted

SMILES: Nc1nc2ccccc2c2c1S(=O)(=O)c1ccc(Cl)cc1C2=O
- growth: 10.8%

SMILES: COc1ccc(Nc2c3ccccc3nc3ccccc23)cc1
- growth: 14.1%

SMILES: O=C1c2cc(I)ccc2Oc2cc([N+](=O)[O-])ccc2N1c1ccc(Cl)cc1F
- growth: 96.2%

SMILES: C=C1c2c(C)nn(-c3ccc(S(N)(=O)=O)cc3)c2N(C)C23CC1C1(C)c4c(C)nn(-c5ccc(S(N)(=O)=O)cc5)c4N(C)C(C)(CC12)C3 (stereo not drawn)
- growth: 0.632% (active)

SMILES: COc1ccc(NC(=S)Nc2ccccn2)cc1
- growth: 104%

SMILES: Cc1c([C@H](C(Cl)Cl)[C@H](O)[C@H]2C[C@H](C)C(=O)O2)ccc2c1C(=O)[C@H]1[C@H]2C[C@@H](Br)[C@@]23O[C@@H](CO[C@H]2O)CC13C (stereo partly drawn)
- growth: 17.5%

SMILES: O=[N+]([O-])C1C(c2ccccc2)C12c1ccccc1-c1ccccc12 (stereo not drawn)
- growth: -26% (active)

SMILES: CCCCCCN(CCCCCC)C(=N)c1ccnc2ccccc12
- growth: 12.5%

SMILES: N#CCCOc1ccccc1
- growth: 114%

SMILES: CC1(C)CC[C@]2(C(=O)N3CCCNCC3)CC[C@]3(C)C(=CC[C@@H]4[C@@]5(C)CCC(=O)C(C)(C)[C@@H]5CC[C@]43C)[C@H]2C1
- growth: 106%

SMILES: CCc1ccccc1-n1c(N)c(C#N)c(-c2ccc(Cl)cc2)c(C#N)c1=O
- growth: 98.8%

SMILES: COc1ccc(OC)c(-c2c(C#N)c(-c3ccc(Cl)cc3)nc3c2c(-c2ccccc2)nn3-c2ccccc2)c1
- growth: 103%

SMILES: CC(=O)c1cc(C(=O)c2ccc(Br)cc2)n2cc(C)cc(C)c12
- growth: 89.3%
